Statin myotox sup: suppressors of statin myotoxicity in C2C12 myotubes, primary screen, cell-based, single point, plate reader | C2C12 myotubes + simvastatin, ATP luminescence, 48 h; scaled: DMSO 0, geranylgeraniol control 100 | rescue of ATP level, % at 7.49 µM | 330,000 compounds, 0.78% hits;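 active means mean ATP rescue above about 67%, or every replicate alone reaching that limit, limit read from the data, passing the limit was not always enough; inconclusive means no clear call, values can overlap the other calls; inactive means mean under the limit and some replicate under it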;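 further: myotubes were challenged with 10 µM simvastatin during compound exposure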
Wnt act: Wnt/beta-catenin pathway activators, primary screen, cell-based, plate reader, single point; Wnt/beta-catenin reporter cell assay, activator; activation, % at 9.35 µM; 300,000 compounds, 1.2% hits; AID 743398, 2014; in the data active means activation above about 30%, passing the limit was not always enough; inconclusive means no clear call, values can overlap the other calls
esBAF inh: Bmi1 luciferase reporter increase in mESCs, primary screen, esBAF inhibitor project, mouse ES cells, Bmi1 luciferase knock-in, single point; 24 h; 100% = twice the neutral-well signal; reporter increase, % at 12.5 µM; 350,000 compounds, 2% hits; AID 602393, 2012; in the data active means activation above about 40%; inconclusive means no clear call, values can overlap the other calls;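 further: a rise in the Bmi1 reporter signal indicates esBAF inhibition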
MITF TRPM1 HTS: activators of MITF-driven TRPM1 promoter reporter, primary screen, cell-based, SK-MEL-5, luciferase, single point; SK-MEL-5 TRPM1-promoter luciferase, 24 h; % of positive control, neutral wells = 0; activation, % at 12.5 µM; 300,000 compounds, 0.75% hits; AID 588334, 2011;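 active means mean activation of at least 80% with every replicate also reaching 80%; inconclusive means mean reaches 80% but some replicate falls short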
Each line names hits and unclear results; the compound was inactive in the other large screens; ! = not active in a repeat. Shown are actives, neighbours in structure and some others; about 3% of the full set was active somewhere.

O=C(N/N=C\C=C\c1ccco1)c1cc(-c2ccc3ccccc3c2)n[nH]1	Wnt act 57 (no result: Statin myotox sup, esBAF inh)
Cc1ccc(-c2cnc3c(c2)C(=O)N([C@H](C)CO)C[C@H](C)[C@H](CN(C)S(C)(=O)=O)O3)cc1	none (no result: Wnt act, MITF TRPM1 HTS)
c1cnc2ccc(C(c3nnnn3C3CCCC3)N3CCN(c4nc5ccccc5s4)CC3)cc2c1 (centres undefined)	Statin myotox sup 122
CCOc1ccc(/C=N/NC(=O)Cn2ccnc2C)cc1	Wnt act 51 (no result: MITF TRPM1 HTS)
COc1ccc(-c2coc3cc(OC(C)=O)ccc3c2=S)cc1	esBAF inh 66, MITF TRPM1 HTS 87
COC(=O)CSc1nc(C2CC2)cc(C(F)(F)F)c1C#N	Statin myotox sup 99
CCOC(=O)C1CCN(C(=O)c2cc(COc3ccc(F)cc3F)on2)CC1	MITF TRPM1 HTS 111 (no result: Statin myotox sup, esBAF inh)
O=C(Nc1ccc(CN2CCOCC2)cc1)c1ccc2ccccc2c1	esBAF inh 61
C/C(=N\NC(=O)c1cc(C)[nH]n1)c1cccs1	Wnt act 35
CC(=O)Nc1ccc2c(c1)nc1n2CCSC1	none (no result: Wnt act)
O=C(C[C@H]1CC[C@H]2[C@@H](COC[C@H](O)CN2C(=O)c2cccnc2)O1)NCc1ccc(-c2ccccc2)cc1	none (no result: Wnt act, MITF TRPM1 HTS)
CCS(=O)(=O)NCC[C@H]1CC[C@H](NC(=O)Cc2ccccn2)[C@H](CO)O1	none (no result: Wnt act, MITF TRPM1 HTS)
O=C(Cc1ccc(-c2ccccc2)cc1)Nc1ccccn1	esBAF inh 43
NC(=O)c1ccc(-c2nnn(CC(=O)N(C3CCCC3)C3CCS(=O)(=O)C3)n2)cc1 (centres undefined)	none
CCN(CC)S(=O)(=O)N1CCC(C(=O)NCCN2CCOCC2)CC1	Statin myotox sup 107
COc1ccc(-c2nc3ccc([N+](=O)[O-])cc3[nH]2)cc1	Wnt act 50 (no result: Statin myotox sup, esBAF inh)
COc1ccc(NC(=O)Nc2ccc3c(c2)C(=O)N([C@@H](C)CO)C[C@@H](C)[C@H](CN(C)S(=O)(=O)c2cn(C)cn2)OCCCC[C@H](C)O3)cc1	none (no result: Statin myotox sup, Wnt act, MITF TRPM1 HTS)
O=C(c1cc(-c2ccc(Cl)c(Cl)c2)on1)N1CCCCCC1	esBAF inh 59, MITF TRPM1 HTS 131
CCCCCCn1c(N2CCC(C)CC2)nc2c1c(=O)[nH]c(=O)n2C	none (no result: Wnt act)
COc1cc(OC)c(NC(=O)c2cccc(F)c2)cc1Cl	none (no result: Statin myotox sup, esBAF inh)
Cc1nc2ccccc2cc1C(=O)N/N=C/c1cccc([N+](=O)[O-])c1	none (no result: Statin myotox sup, esBAF inh)
Cc1cc(/C=N/NC(=O)c2ccc(CN3CCOCC3)cc2)c(C)n1-c1ccccc1	Statin myotox sup 116 (no result: Wnt act)
O=c1c2c3c(sc2nc2n1N=C(c1cccs1)CS2)CCCC3	MITF TRPM1 HTS 135 (no result: Statin myotox sup, Wnt act, esBAF inh)
CCOP(=O)(OCC)C(NC(=O)/C=C/c1ccc(OC)cc1)c1ccccc1 (centres undefined)	Wnt act 34 (no result: Statin myotox sup, esBAF inh)
O=C(C[C@H]1CC[C@H](NC(=O)Cc2ccccn2)[C@H](CO)O1)NCCc1ccncc1	none (no result: Wnt act, MITF TRPM1 HTS)
C[C@@H]1CN([C@@H](C)CO)C(=O)c2cc(NS(=O)(=O)c3ccccc3)ccc2O[C@@H]1CN(C)C(=O)Nc1ccccc1	none (no result: Wnt act, MITF TRPM1 HTS)
C[C@@H](NC(=O)C[C@@H]1CC[C@H](NC(=O)Nc2ccc3c(c2)OCO3)[C@H](CO)O1)c1ccccc1	none (no result: Wnt act, MITF TRPM1 HTS)
C[C@@H]1CN([C@@H](C)CO)C(=O)Cc2cc(NC(=O)c3ccncc3)ccc2O[C@@H]1CN(C)C	none (no result: Wnt act, MITF TRPM1 HTS)
COc1ccc(NC(=O)Nc2ccccc2OC)cc1	esBAF inh 48, MITF TRPM1 HTS inconclusive
Cc1ccc(C(=O)NNC(=O)c2cccc(C)c2)cc1	esBAF inh 41 (no result: Wnt act)
CC(=O)Nc1ccc(/C=C/c2nc3ccccc3o2)cc1	Wnt act 52
CC(=O)CCc1ccccc1	none
COc1cc(Cl)ccc1OCc1cc(C(=O)N2C[C@]3(C)C[C@H]2CC(C)(C)C3)no1	MITF TRPM1 HTS 125 (no result: Statin myotox sup, esBAF inh)
COc1ccc(C2CC(=O)C(c3ccc(Br)cc3)=CN2Cc2ccccc2)cc1 (centres undefined)	none (no result: Statin myotox sup, esBAF inh, MITF TRPM1 HTS)
Cc1cccc(OCCCn2c(=O)sc3ccccc32)c1	esBAF inh 54 (no result: Wnt act)
Cc1cc(N/C=C/C(=O)c2cccc3ccccc23)no1	none (no result: Wnt act)
CCN(CC)C(=O)CSc1nnc([C@H](CCSC)NC(=O)OC(C)(C)C)o1	Statin myotox sup 143.2 (no result: Wnt act)
CC(C)(CO)NC(=O)CCCOc1ccc(Cl)cc1Cl	esBAF inh 48 (no result: Wnt act)
CCOc1ccc(N=CC2=C(O)CC(C)(C)CC2=O)cc1	esBAF inh 48
CCC(=O)Nc1ccc2c(c1)OC[C@H](C)N(C(=O)c1ccc(F)cc1)C[C@@H](C)[C@@H](OC)CN(C)C2=O	none (no result: Wnt act, MITF TRPM1 HTS)
COc1ccccc1-c1nn2c(-c3ccco3)nnc2s1	esBAF inh 65, MITF TRPM1 HTS 134
C[C@@H]1CN([C@H](C)CO)S(=O)(=O)c2ccc(C#CC(C)(C)O)cc2O[C@H]1CN(C)C(=O)C1CC1	none (no result: Wnt act, esBAF inh, MITF TRPM1 HTS)
Cc1noc(C)c1NC(=O)N(C)C[C@@H]1Oc2ncc(C#CC(C)C)cc2C(=O)N([C@@H](C)CO)C[C@H]1C	none (no result: Wnt act, MITF TRPM1 HTS)
O=C(c1ccccc1Cl)N1CCN(S(=O)(=O)c2cccs2)CC1	none
COc1ccccc1S(=O)(=O)N[C@H]1CC[C@@H](CCNC(=O)C2CCOCC2)O[C@H]1CO	none (no result: Wnt act, MITF TRPM1 HTS)
COc1cc(SC)ccc1C(=O)NCC1CCCO1 (centres undefined)	none
C[C@@H]1CN([C@H](C)CO)C(=O)c2cc(-c3ccc(C#N)cc3)cnc2O[C@@H]1CN(C)CC1CCCC1	none (no result: Wnt act, MITF TRPM1 HTS)
COc1ccc(OCc2cc(C(=O)N(C)CC3CCCCO3)no2)c(Cl)c1 (centres undefined)	esBAF inh 41
COC(=O)c1ccc(/C=C/c2ccc3cccc(OC(C)=O)c3n2)cc1	none (no result: Statin myotox sup, Wnt act, esBAF inh)
Cn1c(SCc2ccccc2F)nc2cccnc21	esBAF inh 43 (no result: Statin myotox sup, Wnt act, MITF TRPM1 HTS)
CC(=O)N1CCCN(C(=O)c2cc(COc3c(F)cccc3F)on2)CC1	none (no result: Statin myotox sup, esBAF inh)
Cc1ccccc1-c1cnc2c(c1)C(=O)N([C@@H](C)CO)C[C@H](C)[C@@H](CN(C)Cc1ccccc1F)O2	none (no result: Wnt act, MITF TRPM1 HTS)
CC(C)C#Cc1cnc2c(c1)C(=O)N([C@H](C)CO)C[C@@H](C)[C@@H](CN(C)C(=O)c1cccnc1)O2	none (no result: Wnt act, MITF TRPM1 HTS)
Cc1ccccc1-c1cnc2c(c1)C(=O)N([C@@H](C)CO)C[C@H](C)[C@H](CN(C)Cc1cncnc1)O2	none (no result: Wnt act, MITF TRPM1 HTS)
COc1ccc(NC(=O)N(C)C[C@@H]2Oc3ccc(NC(=O)Nc4ccc5c(c4)OCO5)cc3C(=O)N([C@H](C)CO)C[C@@H]2C)cc1	none (no result: Wnt act, MITF TRPM1 HTS)
Cc1ccc(S(=O)(=O)Nc2ccc3c(c2)C(=O)N([C@@H](C)CO)C[C@H](C)[C@@H](CN(C)S(=O)(=O)c2cn(C)cn2)O3)cc1	none (no result: Wnt act, MITF TRPM1 HTS)
CSc1nnc(-c2ccccc2Cl)o1	none (no result: Wnt act)
COc1cc(Cl)ccc1OCc1cc(C(=O)N(C)CC2CCCCO2)no1 (centres undefined)	Wnt act 40, esBAF inh 70
C[C@H]1CCCCO[C@H](CN(C)C(=O)C2CCCCC2)[C@@H](C)CN([C@@H](C)CO)C(=O)c2cc(NC(=O)Cc3ccccc3)ccc2O1	Statin myotox sup 80 (no result: Wnt act, MITF TRPM1 HTS)
COc1ccc(S(=O)(=O)Nc2ccc3c(c2)CC(=O)N([C@@H](C)CO)C[C@H](C)[C@H](CN(C)S(=O)(=O)c2ccc(Cl)cc2)O3)cc1	none (no result: Wnt act, MITF TRPM1 HTS)
O=C(CN1CCOCC1)N[C@H]1CC[C@H](CCNS(=O)(=O)c2ccccc2F)O[C@H]1CO	none (no result: Wnt act, MITF TRPM1 HTS)
COc1ccc(S(=O)(=O)Nc2ccc3c(c2)C(=O)N([C@@H](C)CO)C[C@H](C)[C@H](CN(C)Cc2ccc(C(=O)O)cc2)OCCCC[C@H](C)O3)cc1	none (no result: Statin myotox sup, Wnt act, MITF TRPM1 HTS)

Screening data as filed in PubChem BioAssay.
